Results filed as inconclusive are left out. Entries that show only a call come without a potency. The source holds several records for some structures; these can differ, active in one and inactive in another. Activity calls are given as the source filed them. Calls follow the shape of the dose curve; as a rule, active = well fitted inhibition curve with a large enough effect in the signal ratio in the repeat runs (not every such curve was filed as active); inconclusive = weak or mixed curves, or effect the other way; inactive = no such curve, though single readings can be large or run the other way; the % refers to the signal ratio.
Molecular target: Peroxisome proliferator-activated receptor delta (Homo sapiens) (UniProt Q03181)
Sequence (Q03181 whole entry, looked up): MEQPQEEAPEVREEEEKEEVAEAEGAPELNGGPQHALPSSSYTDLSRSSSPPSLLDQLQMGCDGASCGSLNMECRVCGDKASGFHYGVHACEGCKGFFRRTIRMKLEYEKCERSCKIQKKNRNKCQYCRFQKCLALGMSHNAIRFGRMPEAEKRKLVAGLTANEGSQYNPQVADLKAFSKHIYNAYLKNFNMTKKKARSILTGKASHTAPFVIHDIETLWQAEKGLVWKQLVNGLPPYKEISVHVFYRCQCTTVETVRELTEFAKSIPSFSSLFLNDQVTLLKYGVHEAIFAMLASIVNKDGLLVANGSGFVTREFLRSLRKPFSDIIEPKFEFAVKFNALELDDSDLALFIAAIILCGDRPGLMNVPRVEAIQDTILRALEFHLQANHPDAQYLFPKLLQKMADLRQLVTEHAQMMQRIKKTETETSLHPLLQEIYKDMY
Assay: qHTS assay to identify small molecule antagonists of the peroxisome proliferator-activated receptor delta (PPARd) signaling pathway (AID 743215);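 also: cells stimulated with agonist L165041 at 300 nM final during compound exposure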
Settings: HEK293H PPARd-UAS-bla, beta-lactamase FRET ratio, antagonist, 17 h; series mostly up to 62 µM
From the text: U.S. Tox21 Program National Center for Advancing Translational Sciences [NCATS] NIH Chemical Genomics Center [NCGC] U.S. Environmental Protection Agency [EPA] National Institutes of Environmental Health Sciences [NIEHS] National Toxicology Program [NTP] U.S. Food and Drug Administration [FDA] Tox21 Assay Overview: The peroxisome proliferator-activated receptors (PPARs) are lipid-activated transcription factors of the nuclear receptor superfamily with three distinct subtypes namely PPAR alpha, PPAR delta (PPARd) and PPAR gamma. All these subtypes heterodimerizes with Retinoid X receptor (RXR) and have different physiological functions. […] To identify the compounds that inhibit PPAR-delta signaling, GeneBLAzer PPAR delta UAS-bla HEK293H cell line (Invitrogen, Carlsbad, CA, USA) containing a beta-lactamase reporter gene under the control of an Upstream Activator Sequence (UAS) was used to screen the Tox21 compound library.
Tox21 Assay Protocol Summary: PPARd-bla cells were dispensed at 3000 cells/5uL/well in 1536-well black wall/clear bottom plates using a Multidrop Combi (Thermo Fisher Scientific, Waltham, MA) dispenser. After the assay plates were incubated at 37 C and 5% CO2 for 5 h, 23 nL of compounds dissolved in DMSO, positive controls or DMSO only was transferred to the assay plate by a Pintool station (Kalypsys, San Diego, CA), followed by addition of 1ul L165041 (300 nM, final concentration in the wells). The assay plates were incubated at 37 C for 17 h, and then 1 uL of LiveBLAzerTM B/G FRET substrate was added using a Bioraptr Flying Reagent Dispenser (FRD) workstation (Beckman Coulter, Indianapolis, IN, USA). The assay plates were incubated at room temperature for 2 h and fluorescence intensity was measured by an Envision plate reader (PerkinElmer, Shelton, CT).
Potency is read from the fitted curve at half-maximal effect.

Structure (SMILES) | Potency
Cn1cc(-c2ccccc2)c(=O)c(-c2cccc(C(F)(F)F)c2)c1 | inactive
[N-]=[N+]=[N-] | inactive
CC(C)(C)OOC(C)(C)C | inactive
CC(C)NC(=O)N1CC(=O)N(c2cc(Cl)cc(Cl)c2)C1=O | inactive
CC1OC(C)OC(C)O1 (stereo not given) | inactive
C=C(C)CCl | inactive
CC(C)C#N | inactive
O=c1[nH]c2ccccc2c(=O)o1 | inactive
CN(C)[C@@H]1C(=O)C(C(N)=O)=C(O)[C@@]2(O)C(=O)C3=C(O)c4c(O)cccc4[C@@](C)(O)[C@H]3C[C@@H]12 | inactive
Nc1ccc(Br)cc1 | inactive
OC(O)C(Cl)(Cl)Cl | inactive
C=CCO | inactive
Clc1cccc(Cl)c1Cl | inactive
O=NN1CCCC1 | inactive
CC(C)(Cl)Cl | inactive
c1ccc(-c2ccccc2)cc1 | inactive
C[C@]12CC[C@H]3[C@@H](CC[C@@]45O[C@@H]4C(O)=C(C#N)C[C@]35C)[C@@H]1CC[C@@H]2O | inactive
NCCc1ccc(O)cc1 | inactive
CN=C=S | inactive
C#CCN(C)[C@H](C)Cc1ccccc1 | inactive

Structure (SMILES) | Potency
CC(C)OC(=O)Nc1cccc(Cl)c1 | inactive
CCC(C)(CC)c1cc(NC(=O)c2c(OC)cccc2OC)on1 | 55.1 µM (active) and inactive
CC(C)=C[C@@H]1[C@@H](C(=O)OCc2coc(Cc3ccccc3)c2)C1(C)C | inactive
COP(N)(=O)SC (stereo not given) | inactive
c1cc2c3c(cccc3c1)CC2 | inactive
Cc1ccc([N+](=O)[O-])cc1C | inactive
O=[N+]([O-])c1ccccc1 | inactive
O=S(=O)(c1ccc(Cl)cc1)c1cc(Cl)c(Cl)cc1Cl | inactive
Cc1cc(-c2cc(C)c(N)c(C)c2)cc(C)c1N | inactive
CN(N=O)c1ccccc1 | inactive
CCNc1nc(NC(C)(C)C)nc(SC)n1 | inactive
C#CC(C)(C)NC(=O)c1cc(Cl)cc(Cl)c1 | inactive
COC(=O)NS(=O)(=O)c1ccc(N)cc1 | inactive
ClCCBr | inactive
CCOC(=O)c1ccccc1C(=O)OCC | inactive
CCC[CH2][Sn]([Cl])([Cl])[Cl] | inactive
O=C1CCCN1 | inactive
Cc1cc(Cl)ccc1O | inactive
COCCl | inactive
Oc1ccccc1Cl | inactive
